Active and inactive are the calls of the source. Unless noted, how the calls were made is not given here.
How the values were obtained:
[1] = system: Wnt5a (protein binding on small-molecule microarray); test: Wnt5a binders on small-molecule microarray, primary screen, biophysical, 635/667 nm fluorescence (AID 1142); details: 635 nm fluorescence, higher = more signal;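 further: fluorescence read at 667 nm with signal to noise per printed feature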
[2] = cell viability in Huh7 cells, primary screen, cytotoxicity control for HCV replication inhibitor project, CellTiter-Glo luminescence, basal, 48 h (AID 1143); details: Huh7 HCV replicon, higher = more signal, called active from +8 up or from −8 down;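 further: Huh7 hepatoma cells carrying a hepatitis C replication reporter with no stimulus; test concentration not given here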
[3] = P. aeruginosa biofilm formation inhibitors, primary screen, PAO1 strain, BacTiter-Glo luminescence, LB-PBS (AID 1144); details: 12 h, higher = more signal
[4] = CREB reporter modulators without forskolin, primary screen, cell-based, PC12, CRE-LacZ reporter, unstimulated (AID 1145); details: no forskolin, luminescence, 4.5 h, higher = more signal, called active from +8 up or from −8 down
[5] = CREB reporter modulators under forskolin, primary screen, cell-based, PC12, CRE-LacZ reporter, forskolin-stimulated (AID 1146); details: luminescence, 4.5 h, higher = more signal, called active from +8 up or from −8 down;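 further: PC12 cells with 6xCRE LacZ reporter stimulated by forskolin 10 µM; beta-galactosidase reporter signal reflecting CREB driven transcription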
[6] = molecular target: Streptavidin (Streptomyces avidinii) (UniProt P22629); test: streptavidin binders on small-molecule microarray, primary screen, artefact control for SMM compound annotation, biophysical, 635/667 nm fluorescence (AID 1147); details: streptavidin binding, higher = more signal;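 further: signal reflects streptavidin binding to arrayed compounds as a control protein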
Streptavidin (Streptomyces avidinii), sequence (P22629 whole entry, looked up): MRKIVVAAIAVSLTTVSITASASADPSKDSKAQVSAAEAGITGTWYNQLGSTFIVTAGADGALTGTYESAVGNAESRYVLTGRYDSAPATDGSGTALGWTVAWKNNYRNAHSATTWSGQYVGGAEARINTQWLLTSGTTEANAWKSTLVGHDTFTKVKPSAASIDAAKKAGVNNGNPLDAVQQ

[7] = small-molecule binders of probe aInhba, primary screen, biochemical, small-molecule microarray, 635/667 nm fluorescence (AID 1148); details: higher = more signal;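 further: score merges 667nm spot fluorescence with signal-to-noise for antibody binding to printed compounds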
Torsin-1A (Homo sapiens) [8] = molecular target: Torsin-1A (Homo sapiens) (UniProt O14656); test: torsin A binders from cell lysate, primary screen, small-molecule microarray, wild-type, 635/667 nm (AID 1149); details: COS7 hTOR1A-WT lysate, 635 nm fluorescence, higher = more signal
Torsin-1A (Homo sapiens), sequence (O14656 whole entry, looked up): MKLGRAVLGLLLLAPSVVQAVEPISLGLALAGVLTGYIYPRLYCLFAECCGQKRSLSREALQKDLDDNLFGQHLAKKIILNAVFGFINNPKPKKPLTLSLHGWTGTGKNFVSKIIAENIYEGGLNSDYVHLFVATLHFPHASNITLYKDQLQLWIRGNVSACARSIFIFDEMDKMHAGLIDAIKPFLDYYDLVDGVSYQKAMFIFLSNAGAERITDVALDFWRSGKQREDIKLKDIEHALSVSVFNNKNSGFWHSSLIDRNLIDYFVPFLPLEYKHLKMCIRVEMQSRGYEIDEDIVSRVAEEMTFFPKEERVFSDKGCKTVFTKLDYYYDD

Torsin-1A (Homo sapiens) [9] = molecular target: Torsin-1A (Homo sapiens) (UniProt O14656); test: small-molecule binders of mutant TOR1A in lysate, primary screen, cell lysate, small-molecule microarray, COS7 lysate, 635/667 nm fluorescence (AID 1150); details: COS7 hTOR1A mutant lysate, 635 nm fluorescence, higher = more signal;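 further: score pools 667 nm emission and signal to noise measuring lysate protein binding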
[10] = system: Sonic hedgehog protein (Shh); test: small-molecule binders of Shh protein, primary screen, biochemical, small-molecule microarray, 635/667 nm fluorescence (AID 1151); details: small-molecule microarray binding, 635 nm fluorescence; higher = more signal;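 further: Shh protein binding to compounds spotted on small-molecule microarray slides; score combines spot fluorescence intensity with signal-to-noise across triplicate slides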
[11] = E. coli DRC41 culture turbidity changes, primary screen, E. coli filamentation inducer project, strain DRC41, OD650, 48 h (AID 1152);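 further: E. coli MC1000 strain DRC41 lacking acrAB efflux pump and sulA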; details: E. coli DRC41 (acrAB sulA), higher = more signal, called active from +8 up or from −8 down
[12] = small-molecule binders of probe aLefty1, primary screen, biochemical, small-molecule microarray, 635/667 nm fluorescence (AID 1153); details: higher = more signal;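 further: score merges spot fluorescence with signal-to-noise ratio from the scanned slide images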
[13] = PSAC antagonists in infected red cells, primary screen, cell-based, P. falciparum Indochina, OD700, 1 h (AID 1154); details: P. falciparum Indochina infected RBC osmotic lysis, higher = more signal, called active from +8 up or from −8 down
[14] = PSAC antagonists in infected red cells, primary screen, cell-based, P. falciparum Indochina, OD700, 2 h (AID 1155);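 further: lysis reports solute entry through the parasite surface anion channel PSAC; channel blockers reduce lysis of infected cells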; details: P. falciparum Indochina infected erythrocytes, osmotic lysis OD700; higher = more signal, called active from +8 up or from −8 down
[15] = osmotic lysis modulators in infected erythrocytes, primary screen, PSAC antagonist project, cell-based, P. falciparum Indochina, OD700, 3 h (AID 1156); details: higher = more signal, called active from +8 up or from −8 down
[16] = PSAC antagonists in infected red cells, primary screen, cell-based, P. falciparum Indochina, OD700, 18 h (AID 1157); details: P. falciparum Indochina infected erythrocytes, osmotic lysis OD700, 18 h; higher = more signal, called active from +8 up or from −8 down
[17] = modulators of S6 phosphorylation in cells, primary screen, cell-based, A549, cytoblot, luminescence, serum-stimulated (AID 1158); details: A549 phospho-S6 cytoblot, 5 h, higher = more signal;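 further: serum-stimulated A549 lung adenocarcinoma cells; signal is phosphorylated S6 detected by cytoblot immunostaining with HRP secondary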
[18] = molecular target: NADPH oxidase 2 (Homo sapiens) (UniProt P04839); test: NOX2-dependent H2O2 signal modulators, primary screen, NOX inhibitor project, cell-based, HEK293-NOX2, PMA-stimulated, Amplex Red fluorescence (AID 1159); details: 45 min, higher = more signal, called active from +8 up or from −8 down; further: test concentration not given here
NADPH oxidase 2 (Homo sapiens), sequence (P04839 whole entry, looked up): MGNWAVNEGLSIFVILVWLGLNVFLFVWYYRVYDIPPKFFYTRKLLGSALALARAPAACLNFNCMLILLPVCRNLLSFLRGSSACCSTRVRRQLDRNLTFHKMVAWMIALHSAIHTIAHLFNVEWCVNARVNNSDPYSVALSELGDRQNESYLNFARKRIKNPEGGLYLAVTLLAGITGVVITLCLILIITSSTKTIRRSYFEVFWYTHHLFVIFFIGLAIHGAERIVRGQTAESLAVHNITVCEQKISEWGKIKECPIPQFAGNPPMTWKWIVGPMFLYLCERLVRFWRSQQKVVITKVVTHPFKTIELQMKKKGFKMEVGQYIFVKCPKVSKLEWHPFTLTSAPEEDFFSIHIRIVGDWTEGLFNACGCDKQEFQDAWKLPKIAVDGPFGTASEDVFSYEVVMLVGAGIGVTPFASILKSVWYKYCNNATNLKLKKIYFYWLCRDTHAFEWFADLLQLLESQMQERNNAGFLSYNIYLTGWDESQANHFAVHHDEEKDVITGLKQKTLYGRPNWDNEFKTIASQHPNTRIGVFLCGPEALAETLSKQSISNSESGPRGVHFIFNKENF

[19] = molecular target: NADPH oxidase 4 (Homo sapiens) (UniProt Q9NPH5); test: NOX4-dependent H2O2 signal modulators, primary screen, NOX inhibitor project, cell-based, HEK293-NOX4, tetracycline-induced, Amplex Red fluorescence (AID 1160); details: 45 min, higher = more signal, called active from +8 up or from −8 down
NADPH oxidase 4 (Homo sapiens), sequence (Q9NPH5 whole entry, looked up): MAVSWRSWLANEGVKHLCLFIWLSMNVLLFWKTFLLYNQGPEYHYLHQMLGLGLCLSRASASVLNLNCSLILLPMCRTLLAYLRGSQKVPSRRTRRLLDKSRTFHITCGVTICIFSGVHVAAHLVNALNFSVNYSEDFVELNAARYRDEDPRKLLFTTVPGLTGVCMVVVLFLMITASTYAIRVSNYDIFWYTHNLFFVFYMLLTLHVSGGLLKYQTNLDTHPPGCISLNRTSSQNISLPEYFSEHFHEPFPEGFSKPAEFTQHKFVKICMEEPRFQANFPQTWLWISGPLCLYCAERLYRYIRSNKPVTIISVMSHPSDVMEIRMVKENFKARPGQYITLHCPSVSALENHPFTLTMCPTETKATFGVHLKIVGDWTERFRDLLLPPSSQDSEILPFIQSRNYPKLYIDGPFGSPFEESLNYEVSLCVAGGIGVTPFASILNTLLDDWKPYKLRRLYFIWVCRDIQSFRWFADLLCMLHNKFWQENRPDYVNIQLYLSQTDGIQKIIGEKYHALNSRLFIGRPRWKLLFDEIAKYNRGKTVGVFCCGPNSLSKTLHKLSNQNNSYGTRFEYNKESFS

[20] = molecular target: NADPH oxidase 5 (Homo sapiens) (UniProt Q96PH1); test: NOX5-dependent H2O2 signal modulators, primary screen, NOX inhibitor project, cell-based, HEK293-NOX5, Amplex Red fluorescence (AID 1161); details: HEK293-NOX5, ionomycin, 45 min, higher = more signal
NADPH oxidase 5 (Homo sapiens), sequence (Q96PH1 whole entry, looked up): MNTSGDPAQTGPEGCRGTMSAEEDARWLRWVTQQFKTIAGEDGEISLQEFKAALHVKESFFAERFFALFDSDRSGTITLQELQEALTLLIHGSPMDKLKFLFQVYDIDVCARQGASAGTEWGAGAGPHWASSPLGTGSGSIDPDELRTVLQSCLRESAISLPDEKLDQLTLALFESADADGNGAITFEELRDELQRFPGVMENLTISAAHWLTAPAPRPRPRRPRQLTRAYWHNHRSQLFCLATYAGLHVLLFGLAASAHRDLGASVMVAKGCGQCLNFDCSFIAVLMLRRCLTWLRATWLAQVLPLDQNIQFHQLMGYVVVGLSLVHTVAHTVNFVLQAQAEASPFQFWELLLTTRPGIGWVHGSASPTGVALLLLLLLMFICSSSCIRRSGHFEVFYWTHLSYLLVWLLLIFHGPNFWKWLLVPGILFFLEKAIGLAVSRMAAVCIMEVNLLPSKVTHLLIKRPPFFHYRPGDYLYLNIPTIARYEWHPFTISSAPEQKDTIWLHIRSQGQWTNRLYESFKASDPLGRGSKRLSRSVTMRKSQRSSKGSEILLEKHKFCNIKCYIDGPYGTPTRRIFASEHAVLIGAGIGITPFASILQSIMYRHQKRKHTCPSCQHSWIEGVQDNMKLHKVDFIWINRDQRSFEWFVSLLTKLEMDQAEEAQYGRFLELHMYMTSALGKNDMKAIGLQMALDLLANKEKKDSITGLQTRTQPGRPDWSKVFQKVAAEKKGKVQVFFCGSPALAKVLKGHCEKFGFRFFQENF

Compound	composite z-score [1]	z-score [2]	z-score [3]	z-score [4]	z-score [5]	composite z-score [6]	composite z-score [7]	composite z-score (Torsin-1A (Homo sapiens) [8])	composite z-score (Torsin-1A (Homo sapiens) [9])	composite z-score [10]	z-score [11]	composite z-score [12]	z-score [13]	z-score [14]	z-score [15]	z-score [16]	z-score [17]	z-score [18]	z-score [19]	z-score [20]
C#CCCCON=C1[C@H]2CCn3c(=O)n([C@@H](CC)c4ccccc4)c(=O)n3[C@H]2[C@H](O)[C@@H]2O[C@H]12	0.352	0.222 (inactive)	0.453 (inactive)	1.15 (inactive)	0.253 (inactive)	0.017	-0.045	-0.0784	0.472	0.441	-1.02 (inactive)	-0.101	0.957 (inactive)	0.193 (inactive)	0.461 (inactive)	0.0103 (inactive)	1.09	1.29 (inactive)	0.633 (inactive)	1.12
CCOC(=O)NN=C1C[C@@H](O)[C@@H](O)[C@@H]2[C@@H]3C(=O)N(c4ccc(F)cc4F)C(=O)[C@@H]3CC[C@H]12	0.199	-4.03 (inactive)	-1.05 (inactive)	-0.296 (inactive)	0.409 (inactive)	-0.0442	-0.0962	0.49	0.381	0.404	-0.57 (inactive)	-0.0106	1.03 (inactive)	-1.41 (inactive)	0.465 (inactive)	-1.75 (inactive)	0.245	-4.88 (inactive)	-1.81 (inactive)	-0.472
CO[C@@H](C1CCCCC1)[C@@H](C)[C@H](OCc1cccc(Br)c1)[C@@H](C)CO	-0.098	-2.1 (inactive)	0.115 (inactive)	2.93 (inactive)	0.432 (inactive)	-0.0731	0.0442	-0.0604	0.467	0.458	-0.409 (inactive)	-0.401	2.08 (inactive)	1.29 (inactive)	-1.8 (inactive)	0.957 (inactive)	-0.337	-0.787 (inactive)	0.0443 (inactive)	-2.45
CO[C@@H]1COC(=O)CC=C[C@H](C)[C@H](OC)COC(=O)[C@@H]2CCCN2C(=O)CC=C[C@H]1C	0.0408	-0.754 (inactive)	0.243 (inactive)	0.609 (inactive)	-0.628 (inactive)	-0.0406	-0.0112	0.719	1.22	1.83	-0.2 (inactive)	-0.276	0.521 (inactive)	0.457 (inactive)	-0.0249 (inactive)	0.158 (inactive)	-0.0291	1.18 (inactive)	-0.686 (inactive)	0.294
CCOC(=O)[C@H](Cc1ccccc1)NC(=O)CCC1CC(OC(=O)NCc2ccc3c(c2)OCO3)CC2(CCCC(COC(=O)NCCOc3ccccc3)O2)O1 (stereo not given in full)	0.0544	-0.464 (inactive)	-1.09 (inactive)	-0.793 (inactive)	-0.361 (inactive)	0.411	-0.177	0.662	0.184	1.6	0.0897 (inactive)	-0.239	-1.84 (inactive)	0.179 (inactive)	-0.0818 (inactive)	0.0514 (inactive)	-0.138	0.339 (inactive)	0.519 (inactive)	0.653
CC(C)=CCCC(C)=CCON=C1C[C@@H](O)[C@@H](O)[C@@H]2[C@@H]3C(=O)N(c4cccc(Oc5ccccc5)c4)C(=O)[C@@H]3CC[C@H]12	-0.022	-1.47 (inactive)	1.73 (inactive)	-0.205 (inactive)	-0.158 (inactive)	-0.11	-0.128	0.575	0.704	1.51	0.349 (inactive)	0.0363	2.26 (inactive)	1.25 (inactive)	0.17 (inactive)	0.722 (inactive)	0.34	-1.35 (inactive)	0.0399 (inactive)	-0.583
CCCCOC(OCCCC)C(O)CSc1ccc2ccccc2c1 (stereo not given)	0.133	-0.657 (inactive)	-0.315 (inactive)	1.01 (inactive)	0.257 (inactive)	0.465	-0.282	0.453	-0.0078	0.789	0.278 (inactive)	-0.103	5.46 (inactive)	0.667 (inactive)	-1.43 (inactive)	0.248 (inactive)	-0.455	-0.28 (inactive)	-0.657 (inactive)	-3.7
CO[C@H]1C[C@@H]2C[C@H](O)CC(CC(=O)O[C@@H](C=CCC(C)C)C[C@@H]3CC[C@H](C)[C@@H](C1)O3)O2	0.318	-0.454 (inactive)	0.883 (inactive)	2.64 (inactive)	0.405 (inactive)	0.645	-0.0494	0.778	0.183	1.02	-0.55 (inactive)	-0.104	0.818 (inactive)	0.41 (inactive)	0.773 (inactive)	-0.0957 (inactive)	-0.254	-1.17 (inactive)	0.226 (inactive)	1.2
O=C(NN=C1C[C@@H](O)[C@@H](O)[C@@H]2[C@@H]3C(=O)N(c4ccc(F)cc4F)C(=O)[C@@H]3CC[C@H]12)OCc1ccccc1	-0.0874	-0.845 (inactive)	0.0604 (inactive)	-0.299 (inactive)	0.139 (inactive)	0.727	-0.101	0.671	1.13	-0.836	0.342 (inactive)	0.207	10.1 (active)	1.29 (inactive)	0.497 (inactive)	0.6 (inactive)	-0.262	0.317 (inactive)	1.33 (inactive)	0.866
COc1ccc(COC(=O)NN=C2C[C@@H](O)[C@@H](O)[C@@H]3[C@@H]4C(=O)N(c5cccc(Oc6ccccc6)c5)C(=O)[C@@H]4CC[C@H]23)cc1	-0.142	-3.56 (inactive)	0.111 (inactive)	-0.293 (inactive)	0.505 (inactive)	0.993	-0.0375	-0.135	-0.144	-1.44	0.249 (inactive)	0.4	3.48 (inactive)	-0.469 (inactive)	1.89 (inactive)	-2.15 (inactive)	0.0187	-1.26 (inactive)	-1.6 (inactive)	-1.49
COc1ccc(COC(=O)NN=C2C[C@@H](O)[C@@H](O)[C@@H]3[C@@H]4C(=O)N(C[C@@H]5CCCO5)C(=O)[C@@H]4CC[C@H]23)cc1	-0.109	0.338 (inactive)	0.296 (inactive)	0.159 (inactive)	-0.166 (inactive)	0.669	0.0275	-0.858	-0.48	-1.12	-0.39 (inactive)	0.544	3.23 (inactive)	0.632 (inactive)	0.398 (inactive)	0.548 (inactive)	-0.308	-3.46 (inactive)	0.223 (inactive)	0.0239
C=CC[C@@H]1C=CC(ON=C(C)C)[C@@H](CO)O1 (stereo not given in full)	-0.174	0.28 (inactive)	0.0414 (inactive)	-1.13 (inactive)	-0.92 (inactive)	0.543	0.0357	0.193	-0.611	-0.117	-1.85 (inactive)	-0.147	0.42 (inactive)	0.81 (inactive)	-0.316 (inactive)	0.195 (inactive)	-0.0323	-0.202 (inactive)	-0.173 (inactive)	0.264
CC=CC1=C(CO)[C@H](O)[C@H]2O[C@H]2[C@@H]1O	0.0984	-0.0795 (inactive)	-0.549 (inactive)	-0.525 (inactive)	1.26 (inactive)	0.162	1.37	0.587	0.131	0.875	-0.412 (inactive)	-0.106	-0.312 (inactive)	0.367 (inactive)	-0.242 (inactive)	0.172 (inactive)	-0.325	0.623 (inactive)	-0.191 (inactive)	0.109
O=C1[C@H]2[C@H]3[C@H](O)[C@H](O)CC(=NOC[C@@H](O)COCc4ccco4)[C@@H]3CC[C@H]2C(=O)N1Cc1ccccc1	-0.0051	-1.65 (inactive)	0.969 (inactive)	-0.294 (inactive)	0.183 (inactive)	-0.153	-0.186	3.04	1.92	0.399	0.119 (inactive)	0.185	28.6 (active)	4.72 (inactive)	0.618 (inactive)	1.21 (inactive)	-0.585	-1.69 (inactive)	-0.3 (inactive)	-0.858
C[C@@H]1CC[C@H]2C(=O)OC(CN3C(=O)c4ccccc4C3=O)CN2[C@H]1c1ccc(Br)cc1 (stereo not given in full)	-0.0102	0.135 (inactive)	0.447 (inactive)	1.19 (inactive)	-0.841 (inactive)	0.942	-0.045	-0.0288	0.396	-0.365	0.634 (inactive)	0.0315	3.61 (inactive)	0.63 (inactive)	-0.694 (inactive)	0.246 (inactive)	0.134	0.371 (inactive)	0.182 (inactive)	-0.055
CO[C@@H]1COC(=O)[C@@H]2CCCN2C(=O)[C@@H](C)COC(=O)CCC[C@H]1C	-0.0105	-0.848 (inactive)	-0.506 (inactive)	0.355 (inactive)	-0.269 (inactive)	1.21	-0.153	1.21	0.241	1.18	-0.476 (inactive)	-0.241	-0.238 (inactive)	-1.48 (inactive)	-0.0716 (inactive)	-2.21 (inactive)	2.43	-0.634 (inactive)	0.0989 (inactive)	0.43

— PubChem BioAssay
